# According to paper PMC7862700, “An all-to-all approach to the identification of sequence-specific readers for epigenetic DNA modifications on cytosine”:
# Key:
# Assay in all cases: DAPPL (digital affinity profiling via proximity ligation, sequencing); 10 mM Tris-HCl pH 7.5, 50 mM NaCl, 1 mM DTT, 4% glycerol, room temperature, 30 min; GST-TFs on glutathione beads, 16-mer random dsDNA library, 0.1% formaldehyde crosslink after washing; high values mean tight binding
# FLI1 = biological target: T1, FLI1 (Homo sapiens, UniProt Q01543 1-452); conditions: protein: recombinant; tags: N-terminal GST; dsDNA, one strand shown
# T1 sequence: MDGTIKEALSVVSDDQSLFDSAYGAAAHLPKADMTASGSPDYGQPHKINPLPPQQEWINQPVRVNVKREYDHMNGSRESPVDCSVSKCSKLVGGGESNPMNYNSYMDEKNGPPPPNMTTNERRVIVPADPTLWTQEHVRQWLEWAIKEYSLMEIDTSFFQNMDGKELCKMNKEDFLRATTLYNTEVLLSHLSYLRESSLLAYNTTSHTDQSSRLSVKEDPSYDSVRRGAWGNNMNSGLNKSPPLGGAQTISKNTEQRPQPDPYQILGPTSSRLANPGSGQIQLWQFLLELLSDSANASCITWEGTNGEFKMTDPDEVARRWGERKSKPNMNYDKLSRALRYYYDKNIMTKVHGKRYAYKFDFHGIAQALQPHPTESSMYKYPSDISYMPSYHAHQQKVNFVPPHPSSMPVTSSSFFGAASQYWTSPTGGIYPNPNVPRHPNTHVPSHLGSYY
# Summary of the method: (§1)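 Binding signal is given per hexamer as its read frequency for a factor divided by its frequency in the tag-only sample. GST-fused human transcription factors were expressed in yeast, captured on glutathione beads, barcoded with DNA and pooled with that sample, then incubated with 200 nmole of a 16-mer random double-stranded DNA library in Tris/NaCl/DTT/glycerol buffer for 30 min at room temperature. The pools were then washed, crosslinked, proximity-ligated, amplified by PCR and sequenced on an Illumina NextSeq500.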
# ELK1 = biological target: T2, ELK1 (Homo sapiens, UniProt P19419 1-428); conditions: protein: recombinant; tags: N-terminal GST; dsDNA, one strand shown
# T2 sequence: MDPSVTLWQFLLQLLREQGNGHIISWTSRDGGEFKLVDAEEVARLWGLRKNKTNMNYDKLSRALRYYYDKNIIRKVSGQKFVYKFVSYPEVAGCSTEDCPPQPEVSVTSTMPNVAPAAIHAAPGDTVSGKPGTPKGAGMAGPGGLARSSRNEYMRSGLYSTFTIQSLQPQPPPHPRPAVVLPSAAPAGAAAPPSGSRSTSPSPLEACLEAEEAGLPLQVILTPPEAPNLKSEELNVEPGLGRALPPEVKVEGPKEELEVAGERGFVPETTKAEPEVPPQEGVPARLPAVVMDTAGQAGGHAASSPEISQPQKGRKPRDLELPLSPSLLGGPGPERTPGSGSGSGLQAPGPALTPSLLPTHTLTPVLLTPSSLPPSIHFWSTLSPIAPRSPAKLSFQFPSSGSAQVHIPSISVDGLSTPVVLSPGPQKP
# Summary of the method: as §1
# GABPA = biological target: T3, GABPA (Homo sapiens, UniProt Q06546 1-454); conditions: protein: recombinant; tags: N-terminal GST; dsDNA, one strand shown
# T3 sequence: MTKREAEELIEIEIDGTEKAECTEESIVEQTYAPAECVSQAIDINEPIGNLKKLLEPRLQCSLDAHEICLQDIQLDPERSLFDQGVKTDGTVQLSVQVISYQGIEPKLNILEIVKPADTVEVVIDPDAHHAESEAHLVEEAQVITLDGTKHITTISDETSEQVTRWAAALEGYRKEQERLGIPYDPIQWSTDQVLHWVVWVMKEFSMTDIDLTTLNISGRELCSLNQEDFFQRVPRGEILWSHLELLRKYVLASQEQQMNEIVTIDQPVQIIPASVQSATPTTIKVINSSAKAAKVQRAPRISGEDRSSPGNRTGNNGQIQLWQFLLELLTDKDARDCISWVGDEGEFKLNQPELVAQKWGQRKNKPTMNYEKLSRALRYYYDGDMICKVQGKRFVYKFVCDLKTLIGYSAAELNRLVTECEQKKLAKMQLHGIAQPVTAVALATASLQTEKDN
# Summary of the method: as §1
# ERG = biological target: T4, ERG (Homo sapiens, UniProt P11308 1-479); conditions: protein: recombinant; tags: N-terminal GST; dsDNA, one strand shown
# T4 sequence: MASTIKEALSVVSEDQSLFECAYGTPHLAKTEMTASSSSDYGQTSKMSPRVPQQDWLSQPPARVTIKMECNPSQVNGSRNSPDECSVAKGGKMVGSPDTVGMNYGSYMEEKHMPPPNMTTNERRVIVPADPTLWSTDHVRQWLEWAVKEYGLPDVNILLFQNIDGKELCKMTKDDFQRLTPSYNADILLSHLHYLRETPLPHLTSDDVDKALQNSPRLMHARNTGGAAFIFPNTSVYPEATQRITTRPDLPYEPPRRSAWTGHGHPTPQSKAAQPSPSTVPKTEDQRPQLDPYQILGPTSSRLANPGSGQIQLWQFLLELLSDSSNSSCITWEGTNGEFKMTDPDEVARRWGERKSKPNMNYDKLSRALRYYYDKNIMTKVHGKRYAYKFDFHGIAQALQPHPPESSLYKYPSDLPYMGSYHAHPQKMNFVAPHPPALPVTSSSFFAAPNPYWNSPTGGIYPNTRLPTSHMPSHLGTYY
# Summary of the method: as §1
# ELF1 = ELF1 (Homo sapiens, UniProt P32519 1-619); conditions: protein: recombinant; tags: N-terminal GST; dsDNA, one strand shown
# Summary of the method: as §1
# EHF = biological target: T5, EHF (Homo sapiens, UniProt Q9NZC4 1-300); conditions: protein: recombinant; tags: N-terminal GST; dsDNA, one strand shown
# T5 sequence: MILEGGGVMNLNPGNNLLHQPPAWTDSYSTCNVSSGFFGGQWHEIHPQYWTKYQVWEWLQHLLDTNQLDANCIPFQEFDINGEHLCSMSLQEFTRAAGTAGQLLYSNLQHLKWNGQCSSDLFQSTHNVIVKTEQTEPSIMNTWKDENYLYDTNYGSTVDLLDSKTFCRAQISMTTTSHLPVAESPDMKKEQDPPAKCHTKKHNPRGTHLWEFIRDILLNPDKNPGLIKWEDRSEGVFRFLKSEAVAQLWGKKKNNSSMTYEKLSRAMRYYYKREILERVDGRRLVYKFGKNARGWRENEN
# Summary of the method: as §1
# SPI1 = SPI1 (Homo sapiens, UniProt P17947 1-270); conditions: protein: recombinant; tags: N-terminal GST; dsDNA, one strand shown
# Summary of the method: as §1
# SPIB = SPIB (Homo sapiens, UniProt Q01892 1-262); conditions: protein: recombinant; tags: N-terminal GST; dsDNA, one strand shown
# Summary of the method: as §1
# ELK3 = biological target: T6, ELK3 (Homo sapiens, UniProt P41970 1-407); conditions: protein: recombinant; tags: N-terminal GST; dsDNA, one strand shown
# T6 sequence: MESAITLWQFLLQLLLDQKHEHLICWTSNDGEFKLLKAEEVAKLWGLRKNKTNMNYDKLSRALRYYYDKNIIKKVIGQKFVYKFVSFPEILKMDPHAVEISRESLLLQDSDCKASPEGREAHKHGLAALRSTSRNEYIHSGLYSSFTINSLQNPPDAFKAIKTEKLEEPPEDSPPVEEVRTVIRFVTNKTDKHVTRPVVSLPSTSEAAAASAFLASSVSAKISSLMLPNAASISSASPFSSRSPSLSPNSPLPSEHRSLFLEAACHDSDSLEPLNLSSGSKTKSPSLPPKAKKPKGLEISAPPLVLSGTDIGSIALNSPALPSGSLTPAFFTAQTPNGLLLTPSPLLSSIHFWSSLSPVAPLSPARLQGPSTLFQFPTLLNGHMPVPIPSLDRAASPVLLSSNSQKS
# Summary of the method: as §1
# FEV = biological target: T7, FEV (Homo sapiens, UniProt Q99581 1-238); conditions: protein: recombinant; tags: N-terminal GST; dsDNA, one strand shown
# T7 sequence: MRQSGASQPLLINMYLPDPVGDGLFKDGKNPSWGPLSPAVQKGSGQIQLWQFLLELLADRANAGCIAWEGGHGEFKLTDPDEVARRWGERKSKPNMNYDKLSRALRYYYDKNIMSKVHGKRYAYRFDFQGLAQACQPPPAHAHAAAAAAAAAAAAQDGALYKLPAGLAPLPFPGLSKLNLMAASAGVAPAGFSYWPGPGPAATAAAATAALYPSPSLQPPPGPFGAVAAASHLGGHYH
# Summary of the method: as §1
# ETV5 = ETV5 (Homo sapiens, UniProt P41161 1-510); conditions: protein: recombinant; tags: N-terminal GST; dsDNA, one strand shown
# Summary of the method: as §1
# HSF1 = HSF1 (Homo sapiens, UniProt Q00613 1-529); conditions: protein: recombinant; tags: N-terminal GST; chain copies: 3; dsDNA, one strand shown
# Summary of the method: as §1
# SPIC = biological target: T8, SPIC (Homo sapiens, UniProt Q8N5J4 1-248); conditions: protein: recombinant; tags: N-terminal GST; dsDNA, one strand shown
# T8 sequence: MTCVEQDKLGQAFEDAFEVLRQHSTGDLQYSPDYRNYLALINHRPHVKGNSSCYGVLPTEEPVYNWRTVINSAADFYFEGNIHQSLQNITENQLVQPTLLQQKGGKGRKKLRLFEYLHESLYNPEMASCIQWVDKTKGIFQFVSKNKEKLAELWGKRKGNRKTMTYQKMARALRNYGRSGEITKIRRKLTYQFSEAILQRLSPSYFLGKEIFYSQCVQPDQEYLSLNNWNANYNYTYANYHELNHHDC
# Summary of the method: as §1
# ELF4 = ELF4 (Homo sapiens, UniProt Q99607 1-663); conditions: protein: recombinant; tags: N-terminal GST; dsDNA, one strand shown
# Summary of the method: as §1
# ELK4 = biological target: T9, ELK4 (Homo sapiens, UniProt P28324-2 1-405); conditions: protein: recombinant; tags: N-terminal GST; dsDNA, one strand shown
# T9 sequence: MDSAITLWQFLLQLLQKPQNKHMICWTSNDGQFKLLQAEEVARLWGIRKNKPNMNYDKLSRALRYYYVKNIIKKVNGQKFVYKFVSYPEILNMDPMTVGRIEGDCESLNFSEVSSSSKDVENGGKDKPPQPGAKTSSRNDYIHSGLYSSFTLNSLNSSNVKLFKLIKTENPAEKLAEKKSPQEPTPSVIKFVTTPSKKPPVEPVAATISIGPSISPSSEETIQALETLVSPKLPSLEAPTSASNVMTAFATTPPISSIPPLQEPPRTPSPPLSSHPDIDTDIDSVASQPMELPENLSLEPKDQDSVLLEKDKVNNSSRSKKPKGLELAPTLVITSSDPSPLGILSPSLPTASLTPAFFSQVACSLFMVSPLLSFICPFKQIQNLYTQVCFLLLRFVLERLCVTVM
# Summary of the method: as §1
# ETV2 = biological target: T10, ETV2 (Homo sapiens, UniProt O00321 1-342); conditions: protein: recombinant; tags: N-terminal GST; dsDNA, one strand shown
# T10 sequence: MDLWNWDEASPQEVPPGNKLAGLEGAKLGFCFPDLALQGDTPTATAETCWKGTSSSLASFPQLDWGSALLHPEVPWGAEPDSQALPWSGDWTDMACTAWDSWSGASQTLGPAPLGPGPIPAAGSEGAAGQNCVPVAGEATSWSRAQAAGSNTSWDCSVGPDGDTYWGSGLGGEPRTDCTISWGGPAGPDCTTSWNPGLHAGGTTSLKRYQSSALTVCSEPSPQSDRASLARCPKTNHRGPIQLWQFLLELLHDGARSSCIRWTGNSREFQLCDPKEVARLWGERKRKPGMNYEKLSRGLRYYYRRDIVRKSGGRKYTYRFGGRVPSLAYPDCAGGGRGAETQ
# Summary of the method: as §1
# ELF3 = biological target: T11, ELF3 (Homo sapiens, UniProt P78545 1-371); conditions: protein: recombinant; tags: N-terminal GST; dsDNA, one strand shown
# T11 sequence: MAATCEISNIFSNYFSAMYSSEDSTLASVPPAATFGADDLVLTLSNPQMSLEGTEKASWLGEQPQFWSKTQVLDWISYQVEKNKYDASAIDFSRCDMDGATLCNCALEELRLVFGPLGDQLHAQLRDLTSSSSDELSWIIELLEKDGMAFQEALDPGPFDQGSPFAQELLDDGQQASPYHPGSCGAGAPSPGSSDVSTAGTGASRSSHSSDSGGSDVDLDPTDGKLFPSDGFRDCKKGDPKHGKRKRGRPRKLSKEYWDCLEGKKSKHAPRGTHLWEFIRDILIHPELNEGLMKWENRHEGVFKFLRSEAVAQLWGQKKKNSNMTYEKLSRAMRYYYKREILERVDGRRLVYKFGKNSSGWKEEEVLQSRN
# Summary of the method: as §1
# CRX = CRX (Homo sapiens, UniProt O43186 1-299); conditions: protein: recombinant; tags: N-terminal GST; dsDNA, one strand shown
# Summary of the method: as §1
# ETV1 = ETV1 (Homo sapiens, UniProt P50549 1-477); conditions: protein: recombinant; tags: N-terminal GST; dsDNA, one strand shown
# Summary of the method: as §1
# Sequence of CRX (O43186 whole entry): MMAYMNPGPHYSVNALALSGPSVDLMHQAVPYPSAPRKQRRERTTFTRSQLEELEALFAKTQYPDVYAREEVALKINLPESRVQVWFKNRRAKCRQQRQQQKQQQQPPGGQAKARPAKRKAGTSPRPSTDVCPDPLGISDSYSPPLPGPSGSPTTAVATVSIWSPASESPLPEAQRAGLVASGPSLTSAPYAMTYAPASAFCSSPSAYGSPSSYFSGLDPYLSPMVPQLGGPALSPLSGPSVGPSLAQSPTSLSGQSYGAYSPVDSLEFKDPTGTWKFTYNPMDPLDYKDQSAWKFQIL
# Sequence of ETV1 (P50549 whole entry): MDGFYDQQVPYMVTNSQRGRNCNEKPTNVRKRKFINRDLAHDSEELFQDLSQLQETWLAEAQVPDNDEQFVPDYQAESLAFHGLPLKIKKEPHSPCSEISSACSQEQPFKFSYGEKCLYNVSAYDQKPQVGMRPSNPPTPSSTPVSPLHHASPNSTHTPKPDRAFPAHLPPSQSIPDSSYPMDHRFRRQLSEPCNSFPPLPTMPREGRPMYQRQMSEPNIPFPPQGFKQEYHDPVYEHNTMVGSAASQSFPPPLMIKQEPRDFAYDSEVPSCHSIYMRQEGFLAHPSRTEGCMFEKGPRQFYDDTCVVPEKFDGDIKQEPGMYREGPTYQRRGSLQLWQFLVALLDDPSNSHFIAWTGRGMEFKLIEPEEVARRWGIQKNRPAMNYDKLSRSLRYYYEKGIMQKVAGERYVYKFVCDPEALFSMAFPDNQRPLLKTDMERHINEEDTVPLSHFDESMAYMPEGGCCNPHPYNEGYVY
# Sequence of ELF1 (P32519 whole entry): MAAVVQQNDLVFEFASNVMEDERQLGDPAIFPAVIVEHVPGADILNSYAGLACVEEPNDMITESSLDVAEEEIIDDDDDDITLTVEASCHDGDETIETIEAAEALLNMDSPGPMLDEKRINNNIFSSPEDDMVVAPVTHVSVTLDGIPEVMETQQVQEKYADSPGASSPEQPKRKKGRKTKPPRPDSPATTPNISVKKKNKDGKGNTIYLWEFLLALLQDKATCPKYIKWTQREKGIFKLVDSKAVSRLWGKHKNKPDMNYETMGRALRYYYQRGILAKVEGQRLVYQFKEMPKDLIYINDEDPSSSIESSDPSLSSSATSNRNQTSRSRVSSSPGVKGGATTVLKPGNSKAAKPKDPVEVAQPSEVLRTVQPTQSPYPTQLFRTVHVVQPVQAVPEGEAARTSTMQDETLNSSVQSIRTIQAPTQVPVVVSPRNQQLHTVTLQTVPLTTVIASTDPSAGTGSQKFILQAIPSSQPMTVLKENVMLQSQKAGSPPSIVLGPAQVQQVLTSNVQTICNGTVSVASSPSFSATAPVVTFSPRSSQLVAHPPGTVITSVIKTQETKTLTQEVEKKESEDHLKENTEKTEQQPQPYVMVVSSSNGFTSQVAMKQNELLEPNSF
# Sequence of HSF1 (Q00613 whole entry): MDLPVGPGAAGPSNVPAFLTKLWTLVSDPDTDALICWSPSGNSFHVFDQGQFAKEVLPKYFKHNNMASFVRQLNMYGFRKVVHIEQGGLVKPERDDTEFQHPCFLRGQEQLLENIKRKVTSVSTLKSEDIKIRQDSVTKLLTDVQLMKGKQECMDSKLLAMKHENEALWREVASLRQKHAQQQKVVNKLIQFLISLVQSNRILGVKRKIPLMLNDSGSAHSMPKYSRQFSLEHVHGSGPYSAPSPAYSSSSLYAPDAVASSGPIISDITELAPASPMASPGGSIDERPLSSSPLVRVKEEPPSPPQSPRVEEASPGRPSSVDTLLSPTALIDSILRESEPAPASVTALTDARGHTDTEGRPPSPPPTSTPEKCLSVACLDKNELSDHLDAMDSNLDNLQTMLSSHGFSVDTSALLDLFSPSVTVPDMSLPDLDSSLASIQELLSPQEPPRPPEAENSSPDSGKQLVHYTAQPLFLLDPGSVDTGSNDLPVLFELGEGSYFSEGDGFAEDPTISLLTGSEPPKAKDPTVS
# Sequence of ETV5 (P41161 whole entry): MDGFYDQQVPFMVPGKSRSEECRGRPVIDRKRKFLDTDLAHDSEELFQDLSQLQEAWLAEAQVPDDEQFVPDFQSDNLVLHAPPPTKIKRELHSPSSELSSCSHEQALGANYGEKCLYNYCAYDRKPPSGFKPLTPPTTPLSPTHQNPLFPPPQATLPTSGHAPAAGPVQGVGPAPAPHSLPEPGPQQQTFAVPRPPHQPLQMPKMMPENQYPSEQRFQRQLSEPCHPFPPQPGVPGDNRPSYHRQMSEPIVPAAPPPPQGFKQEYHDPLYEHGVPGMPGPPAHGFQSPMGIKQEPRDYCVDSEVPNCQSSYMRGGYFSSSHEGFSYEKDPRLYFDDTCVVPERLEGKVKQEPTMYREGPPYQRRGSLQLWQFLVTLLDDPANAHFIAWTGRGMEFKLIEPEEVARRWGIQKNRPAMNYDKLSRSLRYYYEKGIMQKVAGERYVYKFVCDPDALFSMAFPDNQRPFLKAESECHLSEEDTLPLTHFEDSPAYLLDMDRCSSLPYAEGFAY
# Sequence of ELF4 (Q99607 whole entry): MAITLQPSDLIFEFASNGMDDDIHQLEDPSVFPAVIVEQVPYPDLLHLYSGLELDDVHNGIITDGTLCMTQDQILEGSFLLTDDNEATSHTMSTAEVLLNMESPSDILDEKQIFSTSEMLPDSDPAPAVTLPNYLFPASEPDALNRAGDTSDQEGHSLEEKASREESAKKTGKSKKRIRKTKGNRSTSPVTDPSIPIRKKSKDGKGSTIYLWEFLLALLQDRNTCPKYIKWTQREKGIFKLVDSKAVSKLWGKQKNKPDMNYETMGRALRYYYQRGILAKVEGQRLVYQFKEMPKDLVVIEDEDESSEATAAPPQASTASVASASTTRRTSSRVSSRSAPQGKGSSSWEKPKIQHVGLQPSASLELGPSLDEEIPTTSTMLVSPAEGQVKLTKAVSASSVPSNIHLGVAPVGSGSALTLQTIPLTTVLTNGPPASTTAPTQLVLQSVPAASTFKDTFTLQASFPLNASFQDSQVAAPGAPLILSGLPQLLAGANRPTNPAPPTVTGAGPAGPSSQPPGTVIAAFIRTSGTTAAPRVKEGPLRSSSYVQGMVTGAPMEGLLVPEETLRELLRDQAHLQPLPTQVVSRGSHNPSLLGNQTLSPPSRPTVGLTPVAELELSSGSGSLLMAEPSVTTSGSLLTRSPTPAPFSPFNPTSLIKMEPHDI
# Sequence of SPIB (Q01892 whole entry): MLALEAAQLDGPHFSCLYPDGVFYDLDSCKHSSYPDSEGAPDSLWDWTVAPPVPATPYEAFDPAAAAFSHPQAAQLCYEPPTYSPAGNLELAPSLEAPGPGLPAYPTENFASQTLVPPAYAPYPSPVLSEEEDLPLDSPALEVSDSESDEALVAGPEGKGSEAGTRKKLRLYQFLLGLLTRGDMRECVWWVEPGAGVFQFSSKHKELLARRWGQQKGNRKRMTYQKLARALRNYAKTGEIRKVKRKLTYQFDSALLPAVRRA
sequence,measurement,setting,value
TCAAAC,binding signal,FLI1,"1.17 fold enrichment (6-mer frequency, TF over GST control)"
same,binding signal,ELK1,"1.25 fold enrichment (6-mer frequency, TF over GST control)"
same,binding signal,GABPA,"1.26 fold enrichment (6-mer frequency, TF over GST control)"
same,binding signal,ERG,"1.26 fold enrichment (6-mer frequency, TF over GST control)"
same,binding signal,ELF1,"1.15 fold enrichment (6-mer frequency, TF over GST control)"
same,binding signal,EHF,"1.15 fold enrichment (6-mer frequency, TF over GST control)"
same,binding signal,SPI1,"1.16 fold enrichment (6-mer frequency, TF over GST control)"
same,binding signal,SPIB,"1.16 fold enrichment (6-mer frequency, TF over GST control)"
same,binding signal,ELK3,"1.2 fold enrichment (6-mer frequency, TF over GST control)"
same,binding signal,FEV,"1.21 fold enrichment (6-mer frequency, TF over GST control)"
same,binding signal,ETV5,"1.17 fold enrichment (6-mer frequency, TF over GST control)"
same,binding signal,HSF1,"1.03 fold enrichment (6-mer frequency, TF over GST control)"
same,binding signal,SPIC,"1.19 fold enrichment (6-mer frequency, TF over GST control)"
same,binding signal,ELF4,"1.21 fold enrichment (6-mer frequency, TF over GST control)"
same,binding signal,ELK4,"1.28 fold enrichment (6-mer frequency, TF over GST control)"
same,binding signal,ETV2,"1.3 fold enrichment (6-mer frequency, TF over GST control)"
same,binding signal,ELF3,"1.24 fold enrichment (6-mer frequency, TF over GST control)"
same,binding signal,CRX,"1.14 fold enrichment (6-mer frequency, TF over GST control)"
same,binding signal,ETV1,"1.29 fold enrichment (6-mer frequency, TF over GST control)"
